Only some compounds are listed: those with a hit (about 3.8% of all), similar ones and a draw of the others.
Nrf2 block: inhibitors of Nrf2 signaling | A549 ARE-Fluc reporter, luciferase luminescence, 18-24 h | AID 504444 | actives 2.1% (n = 360,000) | Potency, µM (series often up to 46 µM), usual class: inhibitors; also: nearly all actives have a fitted effect of over 60% in size
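A549 ARE_Fluc cells, 5000/well, 5% FBS OPTI-MEM; compounds in dose-response, 18-24 h at 37 °C/5% CO2; CellTiter-Fluor viability read (Ex 405/Em 525), then BugLite luciferase luminescence = Nrf2 activity.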
HepG2 tox: counter-screen for TGF-b inhibitors: cytotoxicity in HepG2 cells; HepG2 CAGA-GFP viability, ATP luminescence, 18 h; Potency, µM (series often up to 46.1 µM), hits mostly cytotoxic; actives 0.76% (n = 410,000)
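HepG2 CAGA-GFP cells (1000/well, DMEM with 1% FBS) received compound, then TGF-beta at 500 pg/mL final, and were incubated 18 hours at 37 degrees C. Viability was read by CellTiter-Glo luminescence. Media-only wells were set as complete cell-killing and DMSO as no toxicity.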
TGFb SMAD3 inh: inhibitors of TGF-b signaling. HepG2 CAGA-GFP TGF-b/SMAD3 reporter, GFP fluorescence, 18 h; TGF-beta stimulated, 500 pg/mL final. actives 1.2% (n = 410,000). Potency, µM (doses to about 46.1 µM), actives largely listed as inhibitors; also: nearly all actives have a fitted effect of over 65% in size
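Per well, imaged GFP fluorescence of HEPG2 CAGA-GFP cells gives the signal; cells get compound, then TGF-beta (500 pg/mL final), 18 h at 37 degrees C; %Activity versus -TGF-beta and +DMSO controls.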
ATXN2 expr inh: inhibitors of ATXN2 expression. HEK-293 ATXN2-luciferase reporter, luminescence, 24 h. Potency, µM (doses to about 57 µM), hits mostly inhibitors. actives 0.72% (n = 360,000). AID 1745845; also: nearly all actives have a fitted effect of over 55% in size
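qHTS (up to 57 uM final) was run with 24 h compound exposure of reporter cells at 37 °C. Each well was multiplexed: SteadyGlo luminescence measured ATXN2-luciferase expression after a fluorogenic Gly-Phe-AFC viability readout (25 uM final).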
A549 viability: A549 cytotoxicity, counter-screen for Nrf2 inhibitors | A549 ARE-Fluc cells, CellTiter-Fluor viability, 18-24 h | Potency, µM (top dose mostly 46 µM), hits mostly inhibitors | actives 0.16% (n = 390,000) | AID 504648
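A549 ARE_Fluc cells in 5% FBS OPTI-MEM were exposed to compounds in concentration-response for 18-24 h at 37 deg C. Viability was read by CellTiter-Fluor fluorescence (Ex 405/Em 525) after 30 min, before the luciferase read.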
ATXN viability: cell viability loss in ATXN counter-screen; S2 cells (HEK-293 line with an ATXN2-luciferase reporter) viability, CellTiter-Fluor protease fluorescence, 24 h; Potency, µM (titrated, usually from 56.7 µM), most hits filed as cytotoxic; actives 0.49% (n = 400,000); AID 651635; also: nearly all actives have a fitted effect of over 40% in size
Hits are given with their value; i = inactive; ? = inconclusive; nt = not tested or not shown; [ ] = remark or other dose. Calls follow the shape of the dose curve; as a rule, active = well fitted curve in the direction sought with a large enough effect; inconclusive = small, poorly fitted or top-dose-only effect, or another doubt; inactive = no such curve, though single readings can be large; an effect the other way counts as inactive or inconclusive.

SMILES	Nrf2 block	HepG2 tox	TGFb SMAD3 inh	ATXN2 expr inh	A549 viability	ATXN viability
O=[N+]([O-])c1ccc(-c2nc(C(Cl)Cl)c3ccccc3n2)cc1	15µM	i	i	4µM	?	?
COc1ccc(CCC(=O)OCC(=O)NC(=O)c2ccc(Cl)cc2)cc1	i	i	i	i	i	?
Cc1cc(C)cc(NC(=O)CNC(c2ccccc2)c2ccccc2)c1	?	i	i	i	?	i
O=C(Nc1ccccc1[N+](=O)[O-])c1cccc(N2C(=O)CCC2=O)c1	?	i	i	i	i	i
O=C(C1=C[C@H](c2ccc(C(F)(F)F)cc2)C[C@H](OCc2ccc(CO)cc2)O1)N1CCN(Cc2ccc3c(c2)OCO3)CC1	?	i	?	?	?	?
COc1ccc(-c2n(Cc3ccccc3)c3ccccc3[n+]2Cc2ccccc2)cc1	?	i	7.9µM	?	?	i
CCc1ccc(NC(=O)Nc2ccon2)cc1	?	i	i	i	i	i
CN(C(=O)c1cccc(NC(=O)Cc2ccc(NC(=O)C3CCCN(C(=O)CCc4ccccc4)C3)cc2)c1)C1CCCCC1 (stereo not given)	10µM	i	?	?	i	nt
O=C(N/N=C\c1ccc([N+](=O)[O-])o1)C1COc2ccccc2O1 (stereo not given)	?	i	16µM	i	i	i
CC(=O)c1c(N2CCN(Cc3ccccc3)CC2)nc(=S)n(Cc2ccccc2)c1C	21µM	i	?	i	?	i
CCOC(=O)c1c(-c2ccc(C)cc2)csc1NC(=O)CCN1CC(C)OC(C)C1 (stereo not given)	i	20µM	?	i	i	i
O=C(Nc1nc(-c2cccc([N+](=O)[O-])c2)cs1)C(c1ccccc1)c1ccccc1	15µM	i	?	i	?	i
CC(C)(C)OC[C@H](NC(=O)c1[nH]cnc1C(=O)Nc1ccccc1F)C(=O)OC(C)(C)C	nt	20µM	?	?	nt	nt
O=S(=O)(Nc1nc2ccccc2nc1N1CCN(c2ccccc2)CC1)c1ccc(F)cc1	26µM	i	?	i	?	i
CN(C)CCCNC(=O)c1ccc(-c2cc3nc(NCc4cccnc4)n(C)c(=O)c3s2)cc1	nt	i	i	i	nt	i
S=C(NCc1ccco1)N/N=C/c1ccc(Cl)cc1	i	i	13µM	i	i	i
O=C(NC1(C(F)(F)F)NC(=O)N(CCc2ccccc2)C1=O)c1ccc(Cl)cc1 (stereo not given)	i	i	?	?	i	?
NC1=NC[C@H](Cc2ccccc2)N1CCCCC1CCCCC1	i	i	?	25µM	i	?
CNc1ccccc1C(=O)OC(C)C(=O)Nc1ccc(Cl)cn1 (stereo not given)	i	i	i	8.9µM	?	i
CCOc1nc2ccccc2nc1NS(=O)(=O)c1ccc(Cl)cc1	i	i	i	i	i	i
O[C@@H]([C@H](O)[C@H](O)CBr)[C@H](O)CBr	i	i	i	i	i	i
CCN(CC)C(=O)[C@H]1C[C@H](CC(=O)NCc2ccco2)C(=O)N2CCc3c([nH]c4ccc(Cl)cc34)[C@]12C	?	i	?	i	i	i
CCOc1ccccc1N(CC)C(=O)c1cc2c(=O)n(CC)c3ccccc3c2s1	i	i	18µM	?	i	?
Cc1ccc(NC(=S)NNc2ccc([N+](=O)[O-])cc2S(=O)(=O)Nc2ccccc2C(=O)O)cc1C	i	i	?	i	i	31.6µM
Cc1ccc[n+](C(C)C(=O)c2ccc(-c3ccccc3)cc2)c1 (stereo not given)	i	i	i	?	i	i
SMILES	Nrf2 block	HepG2 tox	TGFb SMAD3 inh	ATXN2 expr inh	A549 viability	ATXN viability
CN(Cc1cccc2cnccc12)C(=O)c1cc(COc2ccc(F)cc2F)on1	?	i	i	?	i	i
CCOC(=O)c1c(C)nc2sc3c(=O)n(-c4ccc(OC)cc4)cnc3c2c1-c1ccc(OC)cc1	i	i	i	i	i	i
Cc1cccc(N2CCN(C(=O)CCS(=O)(=O)c3ccc4c(c3)NC(=O)CO4)CC2)c1C	14.6µM	i	i	i	i	i
Cc1ccccc1Cn1c(=O)n(CC2CCC(C(=O)N3CCC(C)CC3)CC2)c(=O)c2sccc21 (stereo not given)	23.1µM	i	?	?	?	?
CCOc1ccc(NS(=O)(=O)c2ccc(C(=O)N3CCCCC3)cc2)cc1	?	i	i	i	i	i
O=C(N/N=C/c1cc([N+](=O)[O-])ccc1O)c1cc(-c2ccccc2)nc2ccccc12	?	i	i	10µM	i	?
Nc1nc(NC(=O)CCC(=O)O)nn1-c1ccccc1	i	i	i	i	i	i
CC1(C)CCc2cc(-c3ccn(S(=O)(=O)c4ccccc4Cl)n3)ccc2O1	i	i	i	i	i	i
CCCN1C(=O)/C(=C/c2ccc(N3CCCC3)c(C)c2)NC1=S	21µM	i	i	i	i	i
COc1cc(CNCc2ccc(OC)c(OC)c2OC)cc(OC)c1	9.2µM	i	i	i	i	i
Cc1c(-c2nc(-c3ccc4c(c3)[nH]c(=O)n4C)no2)cccc1[N+](=O)[O-]	nt	i	i	i	i	i
COc1ccc(-c2nnc(C3CCN(C(=O)c4ccccc4F)CC3)o2)cc1	i	i	?	3.2µM	i	3.2µM
FC(F)(F)c1nnc(-c2ccccc2)nc1Sc1ccccc1	i	i	?	?	i	nt
CCOc1cc(C(=S)N2CCOCC2)ccc1OS(=O)(=O)c1ccc(NC(C)=O)cc1	9.2µM	i	i	i	i	i
CCN(CC)CCCNC(=O)CSc1c2c(nc3cc(Cl)ccc13)CCCC2	i	22.4µM	11.2µM	?	?	nt
Cc1ccccc1Nc1sc(C(=O)c2ccc(F)cc2)c(N)c1C(=O)NCCc1ccccc1	nt	13µM	?	i	i	?
CC(C)N(C(=O)[C@H]1C[C@H](CC(=O)NCCCN(C)C)C(=O)N2CCc3c([nH]c4cc(CCC(=O)N(C)C)ccc34)[C@]12C)C(C)C	i	i	i	i	i	i
Cc1ccccc1CSc1nnc2ccc(-c3ccncc3)nn12	i	i	i	i	i	i
O=C(NCC1OCCc2ccccc21)c1ccc(NC(=O)c2ccc(Cl)cc2)cc1 (stereo not given)	21µM	i	?	?	?	?
Cn1c(N/N=C/c2cc3ccccc3nc2Cl)nc2ccccc21	i	5.62µM	i	i	i	i
COc1cccc(-c2nc(-c3ccccc3)no2)c1	?	i	i	i	i	i
CCn1nc(C)c2c(-c3ccccc3)cc(=O)n(C(C)C(=O)NCCc3ccccc3)c21 (stereo not given)	18.4µM	i	?	?	i	?
COc1ccc(OC)c(NC(=O)c2ccc(CSc3nnc(C)s3)cc2)c1	26µM	i	i	i[11.3 µM]	i	i
COc1ccc2c(c1)NC(c1ccc(OCC(C)C)cc1)=NC(c1ccncc1)=N2	i	i	i	i	i	i
COc1cccc(-c2ccc(O)c(CNCc3cccc4ccccc34)c2)n1	nt	nt	nt	nt	nt	i
